Results taken from PubChem BioAssay AID624136 (Broad Institute, 2012).
About 75 (0.4%) of roughly 17,000 compounds were called active.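 The calls were made as follows: active = compounds whose four printed spots each glow above background more than chance allows, each with a p-value under 7%; inactive = the rest.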 The list comes from a sample in which actives are over-represented; it also holds similar structures and randomly drawn compounds.

Tested on: mutant tumor protein p53 (GST-tagged), Homo sapiens
Experiment: small molecules binding GST-tagged mutant p53 – biochemical, small molecule microarray, anti-GST fluorescence, primary screen (AID 624136)

Row | SMILES | outcome
1 | C[C@@H]1CN([C@@H](C)CO)C(=O)c2cccc(NC(=O)c3ccncc3)c2O[C@H]1CN(C)S(=O)(=O)c1ccc(F)cc1 | inactive
2 | COc1ccc(S(=O)(=O)Nc2ccc3c(c2)CC(=O)N([C@@H](C)CO)C[C@@H](C)[C@@H](CN(C)C)O3)cc1 | inactive
3 | C[C@H](CO)N1C[C@H](C)[C@H](CN(C)C)Oc2c(NC(=O)C3CCOCC3)cccc2C1=O | inactive
4 | CCC(=O)O[C@]1(C(=O)CCl)[C@@H](C)CC2C3CCC4=CC(=O)C=C[C@]4(C)[C@@]3(F)[C@@H](O)C[C@@]21C (some centres not stated) | inactive
5 | C[C@@H]1CCCCO[C@@H](CN(C)S(=O)(=O)c2ccccc2)[C@H](C)CN([C@H](C)CO)C(=O)c2cc(NC(=O)CCC(F)(F)F)ccc2O1 | inactive
6 | COc1ccc(NC(=O)Nc2ccc3c(c2)C(=O)N([C@H](C)CO)C[C@H](C)[C@@H](CN(C)S(=O)(=O)c2ccc(OC)cc2)OCCCC[C@H](C)O3)cc1 | inactive
7 | Cc1noc(C)c1S(=O)(=O)N(C)C[C@H]1Oc2ccc(NC(=O)CCN3CCOCC3)cc2CC(=O)N([C@H](C)CO)C[C@H]1C | inactive
8 | O=C(C1=C[C@H](c2ccc(C(F)(F)F)cc2)C[C@H](OCc2ccc(CO)cc2)O1)N1CCN(Cc2ccccc2)CC1 | inactive
9 | COc1ccc(CN(C)C[C@@H]2Oc3ccc(NC(=O)Nc4ccc(OC)cc4)cc3CC(=O)N([C@H](C)CO)C[C@H]2C)cc1 | inactive
10 | OCCNc1nc(Nc2ccc(Cl)cc2)nc(N2CCCCC2)n1 | inactive
11 | O=C(OCC1OC(Oc2ccc(O)cc2COC(=O)C2(O)C(O)CCC(O)C2O)C(O)C(O)C1O)c1ccccc1 (configuration not stated) | inactive
12 | COC(=O)c1c(C)n(CCNc2ccc([N+](=O)[O-])cc2)c2ccc(O)cc12 | inactive
13 | CC(=O)Nc1ccc(NC(=O)CN(c2ccccc2Br)S(C)(=O)=O)cc1 | inactive
14 | C[C@@H]1CCCCO[C@H](CN(C)C(=O)Nc2ccccc2)[C@H](C)CN([C@H](C)CO)C(=O)c2cc(N(C)C)ccc2O1 | inactive
15 | C[C@H](CO)N1C[C@H](C)[C@H](CN(C)C(=O)Nc2ccc(C(F)(F)F)cc2)Oc2ccc(NS(C)(=O)=O)cc2CC1=O | inactive
16 | Cc1cc(C)cc(N2C(=O)CSC2c2cccc([N+](=O)[O-])c2)c1 (configuration not stated) | inactive
17 | CC(Sc1nnc(N)s1)C(=O)Nc1cccc(Cl)c1 (configuration not stated) | inactive
18 | Cc1noc(C)c1NC(=O)N(C)C[C@@H]1Oc2ccc(NC(=O)CCN3CCOCC3)cc2CC(=O)N([C@H](C)CO)C[C@@H]1C | inactive
19 | C[C@H](CO)N1C[C@H](C)[C@@H](CN(C)C(=O)Nc2ccc3c(c2)OCO3)Oc2ccc(NC(=O)NC3CCCCC3)cc2CC1=O | inactive
20 | Cc1ccc(C(=O)C2C(=O)C(=O)N(Cc3cccnc3)C2c2ccc(Cl)c(Cl)c2)o1 (configuration not stated) | inactive
21 | CNC[C@H]1Oc2ccc(NC(=O)Nc3ccc4c(c3)OCO4)cc2CC(=O)N([C@H](C)CO)C[C@H]1C | inactive
22 | C[C@@H]1CCCCO[C@H](CN(C)Cc2ccccc2)[C@@H](C)CN([C@H](C)CO)C(=O)c2cc(NS(C)(=O)=O)ccc2O1 | inactive
23 | COc1cc([C@H](Cc2ccccc2)NC(C)=O)oc(=O)c1 | inactive

Row | SMILES | outcome
24 | CC(=O)CC(=O)N1C(=O)N(C)[C@@]2(C)Oc3ccccc3[C@@H]1[C@H]2COC(=O)c1ccccc1 | inactive
25 | C[C@@H]1CN([C@@H](C)CO)C(=O)c2cc(N(C)C)ccc2O[C@@H](C)CCCCO[C@H]1CN(C)Cc1ccncc1 | inactive
26 | COc1ccc(CN(C)C[C@H]2Oc3c(NS(=O)(=O)c4ccc(Cl)cc4)cccc3C(=O)N([C@H](C)CO)C[C@@H]2C)cc1 | inactive
27 | C[C@H](CO)N1C[C@H](C)[C@H](CN(C)C)Oc2ncc(C#Cc3ccc(F)cc3)cc2C1=O | inactive
28 | C[C@H]1CN([C@@H](C)CO)C(=O)c2cccc(NS(=O)(=O)c3ccc(Cl)cc3)c2O[C@H]1CN(C)Cc1ccc2c(c1)OCO2 | inactive
29 | C=C1C[C@@H]2COC(=O)[C@]2(Cc2ccc3ccccc3c2)C1 | inactive
30 | C[C@@H]1CN([C@@H](C)CO)C(=O)Cc2cc(NS(C)(=O)=O)ccc2O[C@@H]1CN(C)Cc1ccc2c(c1)OCO2 | inactive
31 | C[C@H](CO)N1C[C@H](C)[C@H](CN(C)C)Oc2ccc(NC(=O)Cc3ccccc3)cc2CC1=O | inactive
32 | C[C@@H]1CN([C@H](C)CO)C(=O)CCCn2cc(nn2)CO[C@@H]1CN(C)C(=O)c1ccc2ccn(C)c2c1 | inactive
33 | C[C@@H]1CN([C@H](C)CO)C(=O)c2cc(NC(=O)NC3CCCCC3)ccc2O[C@H]1CN(C)C(=O)Nc1ccccc1 | inactive
34 | CC(C)NC(=O)Nc1ccc2c(c1)C(=O)N([C@@H](C)CO)C[C@H](C)[C@H](CN(C)C(=O)Nc1ccc(F)cc1)OCCCC[C@@H](C)O2 | inactive
35 | CCNc1nc(SCCOc2ccccc2)nc(N(C)C)n1 | inactive
36 | O=C1O[C@H](c2ccccc2)[C@H](c2ccccc2)N2[C@H]1[C@@H](C(=O)N1CCN(c3ncccn3)CC1)[C@]1(C(=O)Nc3ccccc31)[C@H]2c1ccc(OCCO)cc1 | inactive
37 | C[C@H](CO)N1C[C@H](C)[C@@H](CN(C)Cc2ccc(Cl)c(Cl)c2)Oc2c(NC(=O)C3CCCCC3)cccc2C1=O | inactive
38 | C[C@H](CO)N1C[C@H](C)[C@@H](CN(C)C(=O)NC2CCCCC2)Oc2ccc(NC(=O)c3ccncc3)cc2CC1=O | inactive
39 | C[C@H]1CCCCO[C@@H](CN(C)C(=O)C2CCCCC2)[C@@H](C)CN([C@@H](C)CO)C(=O)c2cc(NS(=O)(=O)c3cccs3)ccc2O1 | inactive
40 | C[C@H](CO)N1C[C@H](C)[C@H](CN(C)C(=O)c2ccccc2)OCCCC[C@H](C)Oc2ccc(NS(C)(=O)=O)cc2C1=O | inactive
41 | C[C@@H]1CN([C@@H](C)CO)C(=O)Cc2cc(NC(=O)Nc3ccc(F)cc3)ccc2O[C@@H]1CN(C)C(=O)NC1CCCCC1 | inactive
42 | COc1ccc(CN(C)C[C@@H]2Oc3ccc(NC(=O)Nc4ccc(OC)cc4)cc3C(=O)N([C@H](C)CO)C[C@H]2C)cc1 | inactive
43 | COc1ccc(NC(=O)Nc2cccc3c2O[C@@H](CN(C)Cc2ccncc2)[C@H](C)CN([C@H](C)CO)C3=O)cc1 | inactive
44 | CC(C)NC(=O)N(C)C[C@@H]1Oc2ccc(NC(=O)C3CC3)cc2C(=O)N([C@@H](C)CO)C[C@H]1C | inactive
45 | Cc1noc(C)c1NC(=O)N(C)C[C@H]1Oc2ccc(N(C)C)cc2CC(=O)N([C@H](C)CO)C[C@H]1C | inactive
46 | C=CC(C)(O)CCC1(C)C2=C(C(OC(C)=O)C(OC(C)=O)C1C)C(C)(C)CCC2 (configuration not stated) | inactive

Row | SMILES | outcome
47 | C[C@@H]1CN([C@H](C)CO)C(=O)c2cccc(NC(=O)Nc3cccc4ccccc34)c2O[C@@H]1CN(C)C(=O)Nc1ccc(F)cc1 | inactive
48 | CC(=O)N[C@@H](C(=O)O[C@H]1CCC(C)(C)[C@@H]2CCC3=C(COC3=O)[C@@]12C)C(C)C | inactive
49 | COC(=O)C1=CO[C@@H](O[C@@H]2O[C@H](CO)[C@@H](O)[C@H](O)[C@H]2O)[C@@H]2[C@@](C)(O)[C@@H](OC(=O)/C=C/c3ccc(OC)c(OC)c3)C[C@]12O | inactive
50 | C[C@@H]1CN([C@@H](C)CO)C(=O)Cc2cc(NS(C)(=O)=O)ccc2O[C@H]1CN(C)C(=O)Nc1ccccc1 | inactive
51 | C[C@H]1CCCCO[C@H](CN(C)C(=O)Nc2ccccc2)[C@@H](C)CN([C@@H](C)CO)C(=O)c2cc(NC(=O)CCC(F)(F)F)ccc2O1 | inactive
52 | COc1ccc(-c2cc(C(=O)N3CCCC3C(=O)O)c(C)o2)cc1OC (configuration not stated) | inactive
53 | C[C@H]1CN([C@@H](C)CO)C(=O)Cc2cc(NC(=O)Nc3cccc4ccccc34)ccc2O[C@H]1CN(C)CC1CC1 | inactive
54 | C[C@H]1CN([C@@H](C)CO)C(=O)Cc2cc(NS(C)(=O)=O)ccc2O[C@@H]1CN(C)CC1CC1 | inactive
55 | CC(C)NC(=O)Nc1ccc2c(c1)CC(=O)N([C@@H](C)CO)C[C@@H](C)[C@@H](CN(C)S(=O)(=O)c1ccccc1)O2 | inactive
56 | COC(=O)C1(Cc2ccc(O)c(CC3OC3(C)C)c2)OC(=O)C(=O)C1c1ccc(O)cc1 (configuration not stated) | inactive
57 | C[C@@H]1CN([C@@H](C)CO)C(=O)Cc2cc(NC(=O)Nc3ccc4c(c3)OCO4)ccc2O[C@@H]1CN(C)C(=O)Nc1ccc2c(c1)OCO2 | inactive
58 | C[C@@H]1CN([C@@H](C)CO)C(=O)c2cccc(NC(=O)Nc3ccc(C(F)(F)F)cc3)c2O[C@@H]1CN(C)S(=O)(=O)c1cccs1 | inactive
59 | C[C@H]1CN([C@@H](C)CO)C(=O)c2cccc(NC(=O)Nc3ccc(C(F)(F)F)cc3)c2O[C@H]1CN(C)C(=O)NC1CCCCC1 | inactive
60 | COc1ccc(NC(=O)Nc2cccc3c2O[C@@H](CN(C)S(=O)(=O)c2cn(C)cn2)[C@H](C)CN([C@@H](C)CO)C3=O)cc1 | inactive
61 | CC(=O)c1cccc(NC(=O)c2ccc(CNS(=O)(=O)c3ccc(C(C)(C)C)cc3)cc2)c1 | inactive
62 | O=c1cc(CSc2nnnn2-c2ccccc2)[nH]c(=S)[nH]1 | inactive
63 | Cc1cc(C(=O)Nc2cccc3c2O[C@@H](CN(C)Cc2ccc(C(=O)O)cc2)[C@H](C)CN([C@@H](C)CO)C3=O)n(C)n1 | inactive
64 | N#Cc1c(-c2ccccc2)cc(-c2ccccc2)nc1SCC(=O)O | inactive
65 | C[C@H]1CN([C@@H](C)CO)C(=O)c2cccc(NC(=O)C3CCOCC3)c2O[C@@H]1CN(C)C(=O)Nc1cccc2ccccc12 | inactive
66 | C[C@H](CO)N1C[C@H](C)[C@@H](CN(C)CC2CC2)Oc2ccc(NS(=O)(=O)c3cn(C)cn3)cc2CC1=O | inactive
67 | C[C@@H]1CCCCO[C@H](CN(C)S(=O)(=O)c2cccs2)[C@H](C)CN([C@@H](C)CO)C(=O)c2cc(NS(=O)(=O)c3cccs3)ccc2O1 | inactive
